# Source: PubChem BioAssay (NCI)
# Compounds without any hit were thinned out: in the full panel of roughly 83,000, 20% have a hit.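 Each cell line was grown in a 96-well plate and treated with one concentration of compound for 48 hours. Values below 10 were considered active.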 Values without a mark were called inactive. The source made the active and inactive calls.
# Test system: NCI-H522 lung
# Experiment: NCI-60 one-dose screen, 48 h (100 = growth as untreated, 0 = no growth, -100 = all killed)
# Settings: 10 µM unless noted
row,SMILES,growth
1,O=C(Nc1ccc(Cl)cc1)C1=NCCCCN1,82.6%
2,Fc1ccc(/C=C/c2cc(/C=C/c3ccc(F)cc3)n(-c3cc(F)cc(F)c3)n2)cc1,61.7%
3,Nc1n[nH]c2cccc(C#Cc3cccc(C(=O)Nc4ccc(Cl)c(C(F)(F)F)c4)c3)c12,30.9%
4,CC/C(=C(/c1ccc(Cl)cc1)c1ccc(OCCN2CCCCCC2)cc1)c1ccccc1,89.6%
5,COC(CCP(=O)(c1ccccc1)c1ccccc1)(C(=O)c1ccccc1)c1ccccc1 (centres undefined),28.9%
6,CC(=O)CC(=O)c1ccccc1.[Cu+2],97.5%
7,CN1CCN(Cc2ccc(NC(=O)c3cncc(C#Cc4cnc(N)c5ccc(C#N)cc45)c3)cc2C(F)(F)F)CC1,5.63% (active)
8,CNC(=O)c1cc(Oc2ccc3nc(NC(=O)NC(C)C)sc3c2)ccn1,59.3%
9,N/C(=N\c1nc2ccccc2s1)NC(=O)Nc1ccccc1,-13.2% (active)
10,CCOC(=O)/C(=C\c1ccccc1Cl)P(=O)(OCC)OCC,34%
11,O=C(/C=C/c1ccc(Cl)cc1)c1ccc(-n2cc(CN3CCN(c4cc5c(cc4F)c(=O)c(C(=O)O)cn5C4CC4)CC3)nn2)cc1,79.1%
12,COc1cc2cc(Oc3ccc(NC(=O)Nc4ccc(Cl)c(Cl)c4)cc3)c(C)nc2cc1OCCN1CCCCC1,102%
13,CCN(CC)CCN1C(=O)c2c(c(C)c3c(oc4cc(OC)ccc43)c2C)C1=O,91.9%
14,Cn1ncc(CC(=O)O)c1-n1nnc2cc(Cl)ccc2c1=O,97.3%
